According to PubChem BioAssay (NCI):
Compounds without any hit were thinned out: in the full panel of roughly 83,000, 20% have a hit.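 Negative percent growth values reflect cell death: -40 means 40% of the cells present at the start died, and -100 means all died.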 A number with no mark means an inactive call. Activity calls are given as the source filed them. Rule for the calls: active = growth percent below 10; inactive = the rest.

Experiments:
Assay in all cases: NCI-60 one-dose screen, 48 h (100 = growth as untreated, 0 = no growth, -100 = all killed)
Settings in all cases: 10 µM unless noted
[1] = test system: HT29 colon
[2] = test system: SNB-75 CNS
[3] = test system: SNB-19 CNS
[4] = test system: U251 CNS
[5] = test system: SK-MEL-5 melanoma
[6] = test system: UACC-62 melanoma
[7] = test system: LOX IMVI melanoma
[8] = test system: SK-MEL-28 melanoma
[9] = test system: SK-MEL-2 melanoma
[10] = test system: EKVX NSCLC
[11] = test system: SN12C renal
[12] = test system: UO-31 renal
[13] = test system: TK-10 renal
[14] = test system: ACHN renal
[15] = test system: CAKI-1 renal
[16] = test system: A498 renal
[17] = test system: CCRF-CEM leukemia
[18] = test system: MOLT-4 leukemia
[19] = test system: PC-3 prostate

SMILES	growth [1] [%]	growth [2]	growth [3] [%]	growth [4] [%]	growth [5] [%]	growth [6]	growth [7]	growth [8] [%]	growth [9] [%]	growth [10] [%]	growth [11] [%]	growth [12]	growth [13] [%]	growth [14] [%]	growth [15]	growth [16]	growth [17]	growth [18]	growth [19] [%]
O=C1/C(=C/c2ccccc2[N+](=O)[O-])Oc2ccc(O)c(O)c21	32.3	65.9%	70.3	54.1	62	-41.1% (active)	14.3%	22.5	43.1	63.9	31.1	28.7%	80.4	17.7	15.1%	65.7%	8.79% (active)	18.1%	
COc1cc(C2CC(c3cccc(Br)c3)=NN2C(C)=O)cc(OC)c1OC (stereo not drawn)	13.8	12%	40.8	12.2		14.8%	50.1%	70.2	59.1	52.7	41.8	-27.7% (active)	48.4	39.8	39.1%	19.1%	14.9%	19%	37.1
c1ccc2cc(C[n+]3ccn(CCCCCCn4cc[n+](Cc5ccc6ccccc6c5)c4)c3)ccc2c1	22.8	26.7%	48.8	34.4	42.3	50.1%	66.8%	63.4	36	37.3	34.9	97.2%	83.1	72.5	95.4%	10%	84.2%	74.9%	65.4
N#C/C(=C\c1ccc(F)cc1)n1nc2cccc(F)c2n1	25.6	0.195% (active)	63.6	28.1	73	45.7%	20.6%	53.2	58.7	71.1	76.2	41%	60.7	42.9	24.8%	11.7%	25.6%	52.3%	53.7
CCCCCCCCCCCCCCCCCCOc1ccc(CC(=O)OCC[N+]2(C)CCCCC2)cc1	91.4	102%	87.5	91.9	100	88.8%	94.7%	106	104	97.9	89.1	94.1%	99.1	97.5	100%	100%	89.8%	98.6%	92.2
COc1ccc(C(=S)N2CCN(c3cccc(C)c3)CC2)cc1OC	43.3	59.7%	78.5	53.9	60.2	64%	55.7%	75.7	34	102	75	76%	92.7	79.7	62.5%	86.4%	74%	54.8%	75.3
CCCCCCCCCCCCCCCCCCOc1ccc(CC(=O)OCC[N+](C)(C)C)cc1	94.5	113%	90.7	92.2	103	97.4%	91.1%	103	115	101	94.1	101%	93.8	99.9	90.4%	119%	102%	2.06% (active)	96.9
O=C(Nn1c(NCC(=O)N2c3ccccc3Sc3ccccc32)nnc1-c1ccc(O)cc1)c1ccccc1	103	102%	107	103	107	98.9%	90.8%	115	101	103	90.9	91.1%	104	98.8	101%	100%	-2.21% (active)	125%	90.7
CCOC(=O)CCN(C(=O)Nc1ccccc1)C1CCCCC1	114	83.5%	110	118	99.2	106%	118%	131	119	101	117	118%	120	110	110%	109%	107%	93.8%	119
COC(=O)[C@H](C)NC(=O)NC(=O)NC(=O)CI	67.2	112%	108	96.9		41.2%	-66.2% (active)	48	87.7	107	47.1	78.3%	70.6	76.7	-61.3% (active)	128%	-55.5% (active)	-31.7% (active)	86.7
CCC(C)(c1cc(C(C)(C)C)c(O)c(C(C)(C)C)c1)c1cc(C(C)(C)C)c(O)c(C(C)(C)C)c1	96.3	83.4%	104	98.6	100	91.8%	103%	106	96.2		101	92.2%	97.3	101	94.2%	101%	98.9%	100%	101
Cc1ccc(-c2nc(SCC(=O)Nc3nc(-c4ccc(Cl)cc4)cs3)[nH]c(=O)c2C#N)cc1	95.9	87.4%	108	94	102	90.5%	108%	108	82.9	101	110	88.4%	103	101	96.1%	85.2%	103%	90.4%	90.3
O=c1n(Cc2ccc3ccccc3c2)ccn1Cc1ccc2ccccc2c1	77.1	53.2%	87.2	92.5	95.5	89.8%	91.2%	94.3	83	96.6	91.2	86.5%	82.7	74.3	90%	105%	117%	91.8%	
COc1nc2ccc(C)cc2cc1-c1nc2c(cnn2-c2ccc(Br)cc2)c(=O)[nH]1	10.3	25.9%	41.8	15.2	51.1	29.1%	34.1%	39.3	48.2		48.5	45.7%	77.3	37.6	48.1%	7.08% (active)	17.9%	58.9%	28.1
NC1=C(c2nn[nH]n2)C(c2ccccc2Cl)c2ccc3ccccc3c2O1 (stereo not drawn)	132	56.7%	79.2	77.8	58	71.2%	77.8%	75.6	89.7	90.7	84	60%	74.9	77.5	36.9%	48%	77.5%	70.9%	57.5
CCOC(=O)Nc1ccc(C(=O)/C=C/c2ccccc2)cc1	37.4	116%	81.4	73.6	92.2	81.5%	70.5%	101	105	105	87	51.9%	103	102	105%	92.1%	91.6%	78.8%	88.6
